Screening data from PubChem.
DT40 TDP1 no CPT: qHTS for Inhibitors of human tyrosyl-DNA phosphodiesterase 1 (TDP1): qHTS in cells in absence of CPT; DT40 Tdp1-/- hTDP1 cells, no CPT, ATP luminescence, 48 h; Potency, µM (top dose mostly 46.2 µM), without a hit: at the top dose activity change, negative = growth inhibition, most hits filed as inhibitors; 15% of 420,000 active; AID 686978, 2013; note: potency is the fitted concentration of half-maximal effect; nearly all actives have a fitted effect of over 55% in size
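DT40 Tdp1-/-;hTDP1 cells, no CPT (DMSO vehicle only), 400 cells/well; compounds pin-transferred; ≥48 hr, 37 °C; CellTiter-Glo 30 min RT dark, luminescence read.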
IL1B secr inh: qHTS for Inhibitors of Inflammasome Signaling: IL-1-beta AlphaLISA Primary Screen; THP-1 LPS/ATP IL-1B secretion, AlphaLISA, 16 h; stronger effect = lower value; activity change, % at 57.5 µM; 4.7% of 360,000 active; AID 743279, 2014; in the data active = activity change below about -50%; inconclusive = mostly about -30% to -49%
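Secreted IL-1B measured by AlphaLISA bead assay after 16 h compound exposure of THP-1 cells; compounds (final up to 57.5 uM) added 1 h before LPS (250 ng/mL) and ATP (1.25 mM) stimulation; lower signal means less secretion.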
TDP1 cell CPT: qHTS for Inhibitors of human tyrosyl-DNA phosphodiesterase 1 (TDP1): qHTS in cells in presence of CPT; chicken DT40 Tdp1-/-;hTDP1 cells + 20 nM CPT, ATP luminescence, 48 h; Potency, µM (top dose mostly 46.2 µM), without a hit: at the top dose activity change, negative = growth inhibition, actives largely listed as inhibitors; 12% of 420,000 active; AID 686979, 2013; note: potency is the fitted concentration of half-maximal effect; nearly all actives have a fitted effect of over 55% in size
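Chicken DT40 Tdp1-/- cells stably complemented with human TDP1 were seeded at 400 cells/well in medium containing 20 nM camptothecin, exposed to pin-transferred compounds, and grown at 37 °C for at least 48 hr. Viability was read as ATP luminescence.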
HT1080-NT tox: qHTS for induction of synthetic lethality in tumor cells producing 2HG: qHTS for the HT-1080-NT fibrosarcoma cell line; 1.6% of 360,000 active; HT-1080-NT fibrosarcoma viability, CellTiter-Glo ATP luminescence, 48 h; Potency, µM (doses to about 46.1 µM), without a hit: at the top dose activity, negative = less viability, actives largely listed as cytotoxic;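 note: NT is the 2HG producing partner of a matched IDH1 knockdown line; potency is the fitted concentration of half-maximal effect; 0% = DMSO-treated cells and -100% = media-only wells without cells; nearly all actives have a fitted effect of over 55% in size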
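A 48-hour cytotoxicity screen used HT-1080-NT cells plated 2 hours before compound delivery. ATP-based CellTiter-Glo luminescence measured viability, normalized to DMSO and no-cell controls.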
HT1080 IDH1KD tx: qHTS for induction of synthetic lethality in tumor cells producing 2HG: qHTS for the HT-1080-IDH1KD cell line; 2% of 360,000 active; Potency, µM (top dose mostly 46.1 µM), for inactives: at the highest dose activity, negative = toxicity, most hits filed as cytotoxic; AID 686971, 2013; HT-1080 IDH1 knockdown viability, ATP luminescence, 48 h;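 note: potency is the fitted concentration of half-maximal effect; 0% = DMSO wells and -100% = cell-free medium wells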
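CellTiter-Glo luminescence after 48 h compound exposure at 37 degrees C of IDH1-knockdown HT-1080 cells in 5% FBS RPMI. %Activity scaled between DMSO wells and cell-free media wells, with curves fitted and assigned curve classes.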
ELG1 repair inh: qHTS screen for small molecules that inhibit ELG1-dependent DNA repair in human embryonic kidney (HEK293T) cells expressing luciferase-tagged ELG1; HEK293T ELG1-luciferase reporter, luminescence, 16 h; DNA damage induced by 5-fluorouridine; Potency, µM (doses to about 46.1 µM), for the others: top-dose activity change, negative = inhibition, hits mostly inhibitors; 2.3% of 330,000 active; note: potency is the fitted concentration of half-maximal effect; nearly all actives have a fitted effect of over 55% in size
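Luminescence from the luciferase reporter, measured 30 min after ONE-Glo reagent at room temperature, was the read-out. Beforehand, 2,000 cells per well were exposed for 16 hr at 37 °C to 5-fluorouridine together with compound or vehicle.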
Active calls of the source: *; ? = inconclusive; . = no result shown. This is a sample that favours compounds with a hit; in the whole collection about 19% have one here. Unless noted, calls come from the whole dose curve; as a rule, active = well fitted curve in the direction sought with a large enough effect; inconclusive = small, poorly fitted or top-dose-only effect, or another doubt; inactive = no such curve, though single readings can be large; an effect the other way counts as inactive or inconclusive. Unless noted, % is set by controls: 0 for no effect and ±100 for the full control effect.

SMILES	DT40 TDP1 no CPT	IL1B secr inh	TDP1 cell CPT	HT1080-NT tox	HT1080 IDH1KD tx	ELG1 repair inh
COc1ccc(C(CNC(=O)c2ccc(-c3nc4ccccc4s3)o2)N2CCCC2)cc1 (centres undefined)	21µM*	-16	23µM*	?	-27%	?
NC(=S)c1csc(CCNC(=O)c2ccccc2)n1	-20%	-23	1%	-1%	0%	.
CC(=O)Nc1ccc2c(c1)ncn2C	1%	2	-10%	17%	16%	?
Cc1ccc(C(=O)c2oc3ccccc3c2NC(=O)c2cc(=O)c3cc(C)ccc3o2)cc1	-10%	.	-10%	.	.	.
CCOC(=O)c1ccc(N2C(=O)c3n[nH]c(-c4ccco4)c3C2c2ccc([N+](=O)[O-])cc2)cc1 (centres undefined)	12µM*	?	23µM*	-28%	?	23µM*
CCN(CC)CCCNC(=O)c1ccc2c(SCC(=O)O)c3c(nc2c1)CCC3	.	.	.	.	.	-3%
CCOC(=O)C1CCN(c2ncnc3cc(OC)c(OC)cc23)CC1	21µM*	-19	?	1%	-1%	-9%
COc1ccccc1CNC(=O)c1ccc(-c2nc(CS(=O)(=O)c3ccc(C)cc3)c(C)o2)cc1	23µM*	.	?	.	.	.
CC(C)C(NC(=O)c1ccc(C(C)(C)C)cc1)C(=O)Nc1cccc(S(N)(=O)=O)c1 (centres undefined)	-3%	-52*	5%	?	-3%	-24%
O=C(C1=C(O)C(=O)N(CC2CCCO2)C1c1ccccc1F)c1ccco1 (centres undefined)	-26%	-94*	1%	15%	9%	-12%
NC(=O)c1c(NC(=O)C2CCCO2)sc2c1CCC2 (centres undefined)	-6%	-26	0%	2%	10%	-2%
O=C1CS/C(=N/N=C/c2cccs2)N1Cc1ccc(F)cc1	?	24	18µM*	-13%	-15%	21µM*
CCCN1CCC(=O)N(CCSc2ccc(NC(C)=O)cc2)CC1	-6%	-11	-22%	-4%	-6%	?
Cc1ccc(NC(=O)CC(C)c2ccccc2)cc1S(=O)(=O)N1CCOCC1 (centres undefined)	?	-9	?	-1%	-6%	?
CCCOc1ccc(/C(O)=C2/C(=O)C(=O)N(c3ccccn3)C2c2ccc(OC)cc2)cc1C (centres undefined)	-5%	-7	-30%	-27%	-23%	-1%
Cc1oc(-c2cccs2)nc1CN1CC[C@@](O)(c2ccccc2)[C@H]2CCCC[C@@H]21	?	-74*	?	-29%	-29%	14%
CCCCn1c(N)c(-c2nc3ccccc3s2)c2c([N+](=O)[O-])nn(CC)c(=O)c21	?	-9	?	6%	3%	?
Nc1[nH]c(C(=O)c2ccccc2)c(-c2ccccc2C(F)(F)F)c1C(=O)c1cccs1	23µM*	5	23µM*	0%	-11%	.
COc1ccc(CCNC(=O)c2oc3ccccc3c2C)cc1	?	-10	?	6%	4%	-4%
O=C(C[C@@H]1C/C=C\C[C@H](NC(=O)OCC2c3ccccc3-c3ccccc32)C(=O)OC[C@@H]2CCCN2C1=O)N[C@H](CO)Cc1ccccc1	10µM*	28	7.3µM*	3%	12%	4%
O=C(c1ccco1)N1CCC2(CC1)CN(c1ccccn1)C2	?	.	-21%	.	.	.
